Assay outcomes (PubChem)
The list is not random: actives were taken first. Their share in the collection is about 3.5%.
Anthrax LF prot = anthrax lethal factor protease inhibition; inhibition, % at 10 µM; multiplex microsphere protease cleavage assay, LF; 0.12% of 360,000 active; P15917; further: plate controls were buffer without enzyme for full effect and enzyme alone for no effect
Autofluor counter = compound fluorescence in toxin protease inhibitor counterscreen | compound autofluorescence counterscreen, microsphere flow cytometry; hits give high values | fluorescence intensity (test concentration not listed) | 3.1% of 360,000 active | AID 624483; in the data active means fluorescence intensity above about 16000; inconclusive means no clear call, values can overlap the other calls
BoNT A protease = inhibitors of Botulinum neurotoxin A light chain protease. multiplex microsphere protease substrate cleavage, flow cytometry. inhibition, % at 10 µM. 0.17% of 360,000 active. AID 588499; further: plate controls were buffer without enzyme for full effect and enzyme alone for no effect
BoNT F protease = blocks Botulinum neurotoxin F light chain protease; 0.22% of 360,000 active; inhibition, % at 10 µM; Multiplex microsphere protease cleavage assay, flow cytometry; AID 588497; in the data active means inhibition above about 35%, passing the limit was not always enough; inconclusive means no clear call, values can overlap the other calls; further: plate controls were buffer without enzyme for full effect and enzyme alone for no effect
Active calls of the source: *; ? = inconclusive. Unless noted, no stated cut-off is given here; in the data, active means inhibition above about 30%; inconclusive means no clear call, values can overlap the other calls; inactive means below that.

SMILES | Anthrax LF prot | Autofluor counter | BoNT A protease | BoNT F protease
C=CCn1c(COc2ccc(OC)cc2)nnc1SCn1nnc2ccccc2c1=O | 0 | 2093 | 0 | -1
O=C1NC[C@H](CCCCN2CCN(CCc3ccccc3)C(=O)C2=O)N(CCC2CCCCC2)C1=O | -4 | 5079 | 0 | -2
CC(C)CSc1ncnc2c1oc1nc3c(cc12)COC(C)(C)C3 | 2 | 20132* | -1 | -3
CCCCCCCCCCOC(=O)c1csc2nnsc12 | -2 | 20631* | ? | -3
COc1ccc(S(=O)(=O)N2CCC3CC2c2c(-c4ccc(C(F)(F)F)cc4)cccc23)cc1 (centres undefined) | 6 | 5492 | -1 | 5
CN1CCc2ccccc2C1C1CCNCC1 (centres undefined) | -1 | 24213* | -5 | -9
O=C1OC(CC(=O)N(Cc2nnc(-c3ccc(Cl)cc3)o2)C2CC2)c2ccccc21 (centres undefined) | -1 | 3613 | 0 | -8
CC(C)CNC(=O)c1cccc2c(-c3cccc(C(N)=O)c3)coc12 | -7 | 3691 | 0 | -3
CCCNC(=O)c1cc(C2CCCCN2C(=O)c2cc(C(C)(C)C)nn2C)on1 (centres undefined) | 2 | 3789 | 0 | 1
CC(c1ccon1)N(C)C(=O)c1cccc(OC2CCN(S(C)(=O)=O)CC2)c1 (centres undefined) | -10 | 3385 | 0 | 5
Cc1cccc(OCc2nnc(N)s2)c1 | -4 | 24413* | ? | -3
Cn1c(=O)cc(SCC(=O)Nc2ccc3c(c2)OCO3)c2ccccc21 | 1 | 3610 | 0 | -3
CCCCOC(=O)c1ccc(O)cc1 | 3 | 3585 | -2 | -22
CCCNC(=O)CCC(=O)Nc1ncc(-c2ccc(C)cc2)n1C | 2 | 22139* | ? | -4
COc1ccc(-c2cc(C(=O)NCCc3ccccc3)no2)cc1OC | -1 | 20927* | 4 | 2
COc1ccc(N2CCN(Cc3nc4ccsc4c(=O)[nH]3)CC2)cc1 | -1 | 20654* | 0 | -2
O=C(NNC(=O)c1cccc(S(=O)(=O)Nc2ccccc2F)c1)c1ccncc1 | -4 | 3683 | 0 | 1
COc1ccc(C2C(=O)N(C3CCCCC3)CC(=O)N2CC2COc3ccccc3O2)cc1 (centres undefined) | -2 | 21276* | 5 | 7
CC(C)(C)c1ccc(S(=O)(=O)NCc2ccc(C(=O)NCC3CCCO3)cc2)cc1 (centres undefined) | -2 | 5862 | -1 | -5
COc1ccc(/C=C2\SC(=O)N(CC(=O)NCCC(C)C)C2=O)cc1OC | -2 | 3482 | 4 | 43*
CCCCSC1=NN1c1nc(N)nc(C)c1CC | -2 | 22245* | 3 | 7
O=C(CN1CCCC1)Nc1ccccc1Cl | 1 | 22970* | ? | -1
CCOc1ccc(-c2noc(CCCC(N)=O)n2)cc1OC | -4 | 22255* | -1 | -2
CC1=C(C(=O)N2CCCCCC2)CC(CC(=O)NCC2CCCCC2)C(=O)N1Cc1ccc(F)cc1 (centres undefined) | 6 | 5646 | 1 | 4
COc1ccc(C(=O)c2ccc(N3CCOCC3)c([N+](=O)[O-])c2)cc1 | 1 | 4446 | 0 | 3
SMILES | Anthrax LF prot | Autofluor counter | BoNT A protease | BoNT F protease
O=C(O)CCc1ccc(S(=O)(=O)NCCc2ccccc2)cc1 | 1 | 20869* | -3 | 0
COc1ccccc1CNC(=O)c1cccs1 | 2 | 23731* | -2 | -2
CN(C)C(=O)c1noc2cc([N+](=O)[O-])ccc12 | -7 | 16570* | -1 | -4
CCOc1ccc(C(=O)OCC(=O)N2CCCC2)cc1 | -4 | 3729 | 0 | -6
COC(=O)[C@H](Cc1ccccc1)N(C)S(=O)(=O)c1cccc(S(=O)(=O)N(C)[C@@H](Cc2ccccc2)C(=O)OC)c1 | -8 | 2787 | 0 | -2
CCOC(=O)c1c(C)c(C(=O)NC2CCCCCC2)c(C)n1C | 3 | 21622* | ? | 5
CCCS(=O)(=O)NC(=O)C1(C)CCN(C(=O)c2ccc3c(c2)OCO3)C1 (centres undefined) | 0 | 3045 | -1 | -12
C=C1N(CCCCCC(=O)O)C(=O)OC12CCCCC2 | 2 | 22385* | 1 | 1
CCOC(=O)c1nnn(-c2nonc2N)c1CN1CCCC1 | 9 | 3989 | -3 | 9
O=C(Nc1cc(C(F)(F)F)ccc1N1CCOCC1)c1ccc2ccccc2n1 | -5 | 19909* | 0 | -2
CCOC(=O)C1CCCN(C(=O)N2CCOCC2)C1 (centres undefined) | -2 | 19919* | ? | -1
CC(=O)c1cccc(NC(=O)c2ccco2)c1 | 1 | 3203 | 0 | 5
COc1ccccc1CC(=O)Nc1ccc(S(=O)(=O)N2CCCCC2)cc1 | -11 | 4278 | 0 | 6
O=C(NCC1CCCCC1)c1ccco1 | 0 | 22013* | ? | -4
CC1(C)CC(C#N)(N2CCOCC2)CCO1 (centres undefined) | 1 | 19964* | ? | 2
Cc1ccc(S(=O)(=O)NC(=O)C2(C)CCN2C(=O)Cc2cccs2)nc1 (centres undefined) | -1 | 3800 | 0 | 6
O=C(NN=Cc1cc(=O)[nH]c(=O)[nH]1)c1ccncc1 | -10 | 3847 | 0 | 1
COc1ccccc1NC(=O)N1CCN(c2cccc(C(F)(F)F)c2)CC1 | -1 | 23145* | -1 | -3
COC(=O)c1cc(OC)c(OC)cc1NC(=O)c1c(-c2ccccc2Cl)noc1C | 0 | 21663* | 3 | 5
CCOC(=O)N1CCN(c2cc(N3CCN(CC)CC3)c(F)cc2[N+](=O)[O-])CC1C (centres undefined) | -5 | 18259* | 3 | 1
CCOC(=O)c1c(NC(=O)CSc2nncs2)sc(C)c1C | -4 | 2452 | 0 | 4
COc1ccc(C2=Nn3c(nnc3-c3ccc(OC)cc3)SC2)cc1 | -8 | 11951 | -3 | -6
CC(C)NC(=O)CC1OC(=O)c2ccccc21 (centres undefined) | -1 | 23103* | 0 | 0
COc1ccccc1NS(=O)(=O)c1cccc(C(=O)N/N=C/c2ccc([N+](=O)[O-])o2)c1 | 1 | ? | 1 | -2
C/C(=N\Nc1nnc(C)c(=O)[nH]1)C(=O)O | -6 | 23478* | 0 | -1
SMILES | Anthrax LF prot | Autofluor counter | BoNT A protease | BoNT F protease
COc1cccc(-c2cnc(C(O)c3ccc(Cl)cc3)[nH]2)c1 (centres undefined) | 2 | 3072 | -1 | 4
CC1Cc2ccccc2N1C(=O)CSc1nnc(-c2ccccc2)c(-c2ccccc2)n1 (centres undefined) | ? | 16388* | ? | ?
CCOC(=O)c1sc(NC(=O)/C=C/c2cnn(CC)c2C)c(C(=O)OCC)c1C | -1 | 11444 | 0 | -8
O=C(NCc1cccs1)C1CCCN(c2nc3ccccc3o2)C1 (centres undefined) | 1 | 16144* | 1 | 1
CCOC(=O)C1CCN(Cc2ccc(C(=O)OC)cc2)CC1 | -2 | 23791* | -1 | -3
O=C(Nc1cccc(OC(F)(F)F)c1)c1ccc(Br)o1 | -3 | 16998* | -2 | -2
Nc1ccc(S(=O)(=O)Nc2nccs2)cc1N=Nc1ccccc1[N+](=O)[O-] | -2 | 4296 | -1 | 1
